TexasRed fluor: Total Fluorescence Counterscreen for Inhibitors of the Interaction of Thyroid Hormone Receptor and Steroid Receptor Coregulator 2; hit rate 0.29% among 280,000; AID 1479, 2009; TRb/SRC2 Texas Red total fluorescence interference; Potency, µM (titrated, usually from 106 µM), for inactives: top-dose fluorescence change, negative = quenching; active means well fitted curve in either direction with a large enough effect; inconclusive means small, poorly fitted or top-dose-only effect
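Flags fluorescent or light-absorbing compounds by total fluorescence, S + 2P, at 555 nm excitation and 632 nm emission. Mixture: 20 nM Texas Red SRC2 peptide, 0.6 uM human TRb LBD, 1 uM T3, 5% DMSO; compound exposure 5 h at ambient temperature.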
Tau fluor cs: Counterscreen qHTS for Inhibitors of Tau Fibril Formation, Fluorescence Polarization. tau K18 P301L Alexa594 fluorescence, heparin fibrillization. Potency, µM (series often up to 57.7 µM), inactives show top-dose activity change, negative = decrease. hit rate 0.93% among 280,000. AID 1463, 2008; further: nearly all actives have a fitted effect of over 55% in size
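Human tau K18 P301L (15 uM unlabeled, 0.24 uM Alexa 594-labeled) in 100 mM sodium acetate pH 7 with 20 uM heparin, 6 hr at 37 C. ThT 30 uM added, 1 hr ambient; Alexa 594 FP and total fluorescence read at 555/632 nm.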
Tau ThT inhib: qHTS for Inhibitors of Tau Fibril Formation, Thioflavin T Binding. Microtubule-associated protein tau (Homo sapiens), P10636. recombinant tau K18 P301L, heparin-induced fibrillization, ThT fluorescence. Potency, µM (titrated, usually from 57.4 µM), for inactives: at the highest dose activity, negative = inhibition, hits mostly inhibitors. hit rate 2.1% among 270,000; further: nearly all actives have a fitted effect of over 55% in size
Target sequence (P10636 561-689 P618L limits assumed): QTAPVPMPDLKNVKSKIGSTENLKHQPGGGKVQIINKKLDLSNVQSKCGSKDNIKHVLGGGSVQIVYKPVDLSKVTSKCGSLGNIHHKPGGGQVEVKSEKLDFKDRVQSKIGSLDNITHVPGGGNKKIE
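Fibril formation assay: tau K18 P301L at 15 uM with trace Alexa 594 label, heparin inducer 20 uM, pH 7 sodium acetate buffer, 37 C for 6 hr; endpoint ThT signal.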
TRb-SRC2 inh: qHTS for Inhibitors of the Interaction of Thyroid Hormone Receptor and Steroid Receptor Coregulator 2 | hit rate 0.065% among 280,000 | TRbeta-SRC2 peptide binding, fluorescence polarization; receptor liganded with 1 µM T3 | Potency, µM (titrated, usually from 106 µM), for inactives: top-dose activity change, negative = inhibition, most hits filed as inhibitors | Thyroid hormone receptor beta (Homo sapiens), P10828;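 further: plate controls were bound peptide for no effect and peptide without receptor for full effect; nearly all actives have a fitted effect of over 50% in size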
Target sequence (P10828 whole entry, looked up): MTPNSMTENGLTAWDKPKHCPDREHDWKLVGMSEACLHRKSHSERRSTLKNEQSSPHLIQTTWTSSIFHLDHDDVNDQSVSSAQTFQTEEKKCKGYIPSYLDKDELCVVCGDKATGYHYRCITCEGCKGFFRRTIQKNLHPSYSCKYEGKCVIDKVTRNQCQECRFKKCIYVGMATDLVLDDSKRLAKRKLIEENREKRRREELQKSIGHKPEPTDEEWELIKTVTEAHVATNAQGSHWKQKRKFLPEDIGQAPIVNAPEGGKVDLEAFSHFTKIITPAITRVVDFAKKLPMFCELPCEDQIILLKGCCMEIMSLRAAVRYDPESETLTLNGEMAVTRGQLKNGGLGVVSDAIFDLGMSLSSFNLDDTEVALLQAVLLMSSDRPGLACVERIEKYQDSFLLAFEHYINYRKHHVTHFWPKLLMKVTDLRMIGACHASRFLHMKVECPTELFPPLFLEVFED
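Decrease in fluorescence polarization of 20 nM Texas Red SRC2 coactivator peptide flagged inhibition of its binding to 0.6 uM TRb LBD; 1 uM T3 included, incubation 5 hr, ex 555/em 632 nm.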
Tau FP inhib: qHTS for Inhibitors of Tau Fibril Formation, Fluorescence Polarization | Microtubule-associated protein tau (Homo sapiens), P10636 | K18 P301L tau heparin fibrillization, Alexa594 FP, 6 h | Potency, µM (series often up to 57.7 µM), for inactives: at the highest dose activity, negative = inhibition, usual class: inhibitors | hit rate 0.39% among 280,000; further: nearly all actives have a fitted effect of over 55% in size
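Quantitative HTS format: compounds meet 15 uM recombinant K18 P301L tau and Alexa 594-tau tracer in 100 mM sodium acetate pH 7; 20 uM heparin triggers fibrillization at 37 C over 6 hr; FP gives the signal.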
Numbers without * were called inactive; u = inconclusive; x = no result shown; [ ] = remark or other dose. An excerpt weighted towards active compounds, which were near 3% of everything screened. Unless noted, the call rests on the fitted dose curve; in most records, active means well fitted curve in the direction sought with a large enough effect; inconclusive means small, poorly fitted or top-dose-only effect, or another doubt; inactive means no such curve, though single readings can be large; an effect the other way counts as inactive or inconclusive. Unless noted, on the % scale 0 is the no-effect control and ±100 the full control effect; potency means the concentration at half of the fitted maximal effect.

SMILES	TexasRed fluor	Tau fluor cs	Tau ThT inhib	TRb-SRC2 inh	Tau FP inhib
O=c1c(N2CCN(c3cccc(Cl)c3)CC2)csc2ccccc12	1%	-27%	10µM*	8%	11%
C#CCCCO/N=C1/C[C@@H](O)[C@@H](O)[C@@H]2[C@@H]3C(=O)N(C(C)(C)C)C(=O)[C@H]3CC[C@@H]12	-2%[11.2 µM]	-1%[11.6 µM]	-4%[11.5 µM]	0%[11.2 µM]	-4%[11.6 µM]
CN1C2C=C3C(C#N)=C(N)C(C#N)(C#N)[C@H](c4c(F)cccc4F)[C@H]3C1CC2 (some centres not stated)	7%	-19%	14µM*	0%	u
CC(C)C(C)(C#N)NC(=O)CSc1nc2scc(-c3ccco3)c2c(=O)n1-c1ccccc1 (configuration not stated)	u	-18%	10µM*	u	7.9µM*
O=C1c2ccccc2-c2onc3ccc(NCc4ccco4)c1c23	45µM*[fluorescent]	4.5µM*[quencher]	3.2µM*	35µM*	25µM*
O=C(COc1ccc(F)cc1)N(c1ccccn1)C1CCCCC1	0%	-11%	-12%	0%	1%
C=C(C)C(=O)/C=C/C=C/c1ccccc1	0%	0%	-4%	14%	-1%
CCC(=O)NCCc1c[nH]c2ccccc12	0%	-3%	-6%	-2%	-4%
Cc1cc(C)n2nc(N)c(N=Nc3ccccc3)c2n1	-4%	-13%	14µM*	0%	4%
CCC1CN(C(=O)N2CCC(C(=O)N3CCN(c4ccccc4F)CC3)CC2)c2ccccc2O1 (configuration not stated)	0.014µM*[quencher]	14µM*[quencher]	u	-3%	10%
O=C(CCc1ccccc1)NC(NC(=S)Nc1ccc(Br)cc1)C(Cl)(Cl)Cl (configuration not stated)	0%	-26%	5%	2%	u
COc1cc(OC)cc(-c2nnc(SCC(=O)c3ccc([N+](=O)[O-])cc3)o2)c1	3%	u	u	7%	0%
COc1ccc(-c2c(C)nn3c4c(cnc23)C(=O)CC(c2ccc(C)cc2)C4)cc1 (configuration not stated)	14µM*[quencher]	-15%	-4%	-13%	-12%
Cc1ccc(NC(=S)NCCc2c[nH]c3ccccc23)cc1	3%	u	u	6%	u
COc1cc(/C=C2\SC(=S)N(N(C)c3ccccc3)C2=O)ccc1O	21%	25µM*[quencher]	25µM*	u	-4%
COc1ccccc1NS(=O)(=O)c1cccc(NC(=O)Nc2ccccc2)c1	1%	u	15%	-13%	u
Cc1ccc(NC(=O)c2cc(=O)c3ccccc3o2)cc1S(=O)(=O)N1CCCCC1	-1%	u	-16%	-6%	u
COCCN=c1scc(-c2cc(OC)ccc2OC)n1/N=C/c1c[nH]c2ccccc12	-2%	7.9µM*[quencher]	u	1%	-10%
COC(=O)c1cc(NC(C)=O)ccc1N1CCOCC1	-3%	-6%	-2%	-3%	-5%
O=C(O)c1cc(N=Nc2ccc([N+](=O)[O-])cc2)ccc1O	-6%	x	x	11%	x
COC(=O)c1c(OC)cc2c(c1C)Oc1c(Cl)c(O)c(Cl)c(C)c1C(=O)O2	0%	-16%	u	-3%	1%
CC(=O)N(\C=C/C=C/C=C1\Sc2ccccc2C1=O)c1ccccc1	1%	u	6.3µM*	3%	u
C=CC(=O)OCCOCC(CC)(COCCOC(=O)C=C)COCCOC(=O)C=C	1%[201 µM]	x	x	u	x
CCOC(=O)/C=C1/N(C)c2ccccc2C1(C)C	0%	15%	x	-4%	4%
CN(C)c1ccc(NC(=O)c2cn(-c3ccccc3)nc2-c2cccs2)cc1	-1%	8.9µM*[quencher]	u	0%	14%
SMILES	TexasRed fluor	Tau fluor cs	Tau ThT inhib	TRb-SRC2 inh	Tau FP inhib
CCc1ccc(OCC(=O)NCC(c2ccc(Cl)cc2)N2CCOCC2)cc1 (configuration not stated)	10µM*[quencher]	-2%	-9%	-21%	2%
CCOC(=O)N1CCN(c2cc(NCCC(=O)O)c3c4c(onc24)-c2ccccc2C3=O)CC1	13µM*[fluorescent]	u	11µM*	28µM*	32µM*
Cc1ccc(-c2nc(N)sc2-c2ccccc2)cc1C	2%	10µM*[quencher]	u	2%	3%
COc1ccc(NC(=O)c2c(NCc3ccc(C)o3)sc3c2CCC(C)C3)cc1 (configuration not stated)	-1%	u	25µM*	-8%	u
Cc1ccc(N(C)C(=O)Cn2nc(Cc3ccncc3)c3ccccc3c2=O)cc1C	-3%	-15%	-8%	2%	-8%
CC1(C)[C@@H]([C@@H](Br)C(Br)(Br)Br)[C@H]1C(=O)O[C@H](C#N)c1cccc(Oc2ccccc2)c1	2%[201 µM]	x	x	3%[201 µM]	x
O=C(O)/C=C/C(=O)N1CCN(c2ccc(F)cc2)CC1	-1%	-4%	-13%	12%	-10%
O=[N+]([O-])c1cc(Br)c(O)c(/C=N/Nc2nnnn2-c2cccc3ccccc23)c1	-19%	u	16µM*	12%	u
O=C(Nn1c(O)c(C=C2N=c3ccccc3=N2)sc1=S)c1ccc(Cl)cc1	0%	7.9µM*[quencher]	11µM*	2%	u
Cc1ccc(C)c(OCC(=O)Nc2ccc(S(=O)(=O)Nc3ccccn3)cc2)c1C	-6%	-17%	-6%	9%	4%
C[C@@H]1C[C@@H]2OC(=O)[C@]3(C)[C@H]2[C@@H](OC3(C)O)[C@]2(C)C(=O)C=C[C@H]12 (some centres not stated)	-1%	17%	-16%	3%	-10%
O=C(COC(=O)c1cc(-c2cccs2)nc2ccccc12)NCc1ccco1	0%	-26%	16µM*	0%	20µM*
CCCCCCCc1ccc(-c2ccc(O)cc2)nc1	-1%	14µM*[quencher]	u	11%	u
O=C(N/N=C/c1c[nH]c2ccccc12)c1cc(-c2cccc3ccccc23)n[nH]1	-7%	10µM*[quencher]	u	-5%	4%
Cc1ccc(N(CC(=O)NCCc2ccc(Cl)cc2)S(=O)(=O)N(C)C)cc1	0%	-23%	-7%	-6%	4%
CC(=O)c1cc(NC(=O)c2ccc(C)cc2)c(=O)oc1C	-1%	-11%	32µM*	-3%	u
C/C(=N\NC(=O)CCc1c[nH]c2ccccc12)c1ccc([N+](=O)[O-])cc1	-5%	u	10µM*	-1%	15%
O=C(CSC(=S)N1CCCC1)c1cc(Br)cc(Br)c1O	18%	14%	u	17%	6%
CCOC(=O)c1sc(NC(=O)c2ccc(C)s2)cc1C	2%	u	-7%	-12%	-7%
CC1(C)CC(=O)C(C=Nc2ccc3c(c2)OCO3)=C(O)C1	-3%	-8%	-11%	-3%	-3%

Screening data as filed in PubChem BioAssay.
